# High-throughput results as filed in PubChem BioAssay.
# Myeloid diff MLP – compounds promoting myeloid differentiation; ER-HoxA9 myeloid progenitors, lysozyme-GFP differentiation, flow cytometry; calls only at 10 µM; hit rate 1% among 360,000; AID 624256;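 active = normalized GFP-positive differentiation at or above the plate's own cutoff, the solvent-only control mean plus 3 SD; inconclusive = no clear call, values can overlap the other calls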;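 also: cells exposed to compound for four days before flow analysis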
# Rpn11 block – Rpn11 (human) deubiquitinase inhibition; O00487; human 26S proteasome, Ub4-pepOG fluorescence polarization; 20S core pre-blocked with epoxomicin; inhibition, % at 20 µM; hit rate 0.59% among 360,000; AID 588493;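 active = inhibition at 20 µM, scaled to each plate's controls, above about 33%, limit read from the data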
# Target sequence (O00487 whole entry, looked up): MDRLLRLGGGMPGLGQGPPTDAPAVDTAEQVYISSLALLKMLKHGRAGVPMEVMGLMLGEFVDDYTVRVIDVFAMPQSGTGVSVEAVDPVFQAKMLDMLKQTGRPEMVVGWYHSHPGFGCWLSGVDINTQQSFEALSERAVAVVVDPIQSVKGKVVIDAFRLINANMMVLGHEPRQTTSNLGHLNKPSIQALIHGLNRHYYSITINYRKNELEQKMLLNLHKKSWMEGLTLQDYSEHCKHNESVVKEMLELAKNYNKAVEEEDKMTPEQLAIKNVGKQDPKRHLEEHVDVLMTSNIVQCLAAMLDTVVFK
# TPT1 inhibitor – C. albicans TPT1 enzyme inhibition. recombinant caTPT1, FP RNA substrate dephosphorylation. hit rate 0.81% among 300,000. inhibition, % at 5 µM. AID 1962;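 active = inhibition above the mean of all tested compounds plus 3 SD, set per screening campaign, cut at about 24% in these data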;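 also: plate controls were DMSO alone for no effect and ferristatin control at 100 nM for full effect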
# HNF4A DNA FP – change in binding of human HNF4 alpha to DNA | P41235 | HNF4a-FITC DNA binding, fluorescence polarization, 1 h | activity change, % at 10 µM | hit rate 0.3% among 360,000; in the data active = activity change above about 30%, passing the limit was not always enough
# The depositor's hits bear a star; i = inactive; ? = inconclusive; nt = no result given; + = active, no number. Compounds with a hit are over-represented: about 2.1% of the library has one in this group of screens.
SMILES,Myeloid diff MLP,Rpn11 block,TPT1 inhibitor,HNF4A DNA FP
COC(=O)C1=CN(c2ccc3c(c2)OCO3)C(N)=C(C#N)C1c1ccccc1 (configuration not stated),+,nt,nt,-4
Cc1ccc(S(=O)(=O)CC(=O)Nc2ccc(Cl)cn2)cc1,i,14,-1,34*
Cc1c(Cl)cccc1NC(=S)Nc1ccc2[nH]c(=O)[nH]c2c1,i,-8,-1,39*
CCOc1ccccc1N1CCN(CC(=O)Nc2ccnn2C2CCCC2)CC1,i,1,nt,-3
Nc1c(C=C2C=CC(=O)C=C2)c(=O)nc2sc(CC(=O)N3CCOCC3)nn12,i,1,-1,-4
CC(=O)c1ccc(C(=O)N2CCCC(CCC(=O)N(C)CCc3ccccn3)C2)s1 (configuration not stated),+,-4,-1,0
O=C(Nc1ccccc1C(=O)N1CCCCC1)c1cccs1,i,-7,1,2
O=C(CSc1nnc(-c2ccccc2O)o1)Oc1ccc(OCc2ccccc2)cc1,+,-3,-4,-2
C[C@H](O)[C@@H]1C(=O)N2CCc3c([nH]c4ccccc34)[C@@H]2C[C@@H]1N(C)C(=O)Nc1cc(Cl)cc(Cl)c1,i,10,nt,3
COc1cccc(/C=C2\SC(=S)N(C(C(=O)O)c3ccccc3)C2=O)c1OC (configuration not stated),i,1,2,10
Cc1cccc2sc(NC(=O)Cn3cccc3)nc12,+,2,-3,1
CN(C)c1ccc(-c2ccnc3c2CC(C)(C(=O)NCc2ccccc2)O3)cc1 (configuration not stated),+,4,nt,1
O=C(CNCC1CCCO1)NCc1ccco1 (configuration not stated),+,-2,-1,3
C=CCn1c(C(CCCC)CC(O)COCC(C)C)n[nH]c1=S (configuration not stated),i,2,0,-1
CC(=O)c1sc2nc(-c3cccs3)cc(C(F)(F)F)c2c1N,+,24,-15,11
CC(=O)N1C2=CCCC3CCCCC23c2ccccc21 (configuration not stated),+,3,nt,2
COc1ccc(C)cc1S(=O)(=O)NC(C)C(=O)NC1CC1 (configuration not stated),i,-1,1,0
Cc1cc2c(cc1C)-n1nnnc1C(N(C)CCc1ccccc1)C(=O)N2 (configuration not stated),i,nt,nt,4
CCOC(=O)C1CCN(C(=O)c2ccc3c(c2)OCCO3)CC1,i,1,nt,-3
CCCCNc1c(-c2ccc(OC)c(SC3CCCCC3)c2)nc2cnccn12,i,9,10,12
CC(C)CCN1CCN(C2CSCCSC2)CC1CCO (configuration not stated),i,0,-3,-3
CCCCn1c(N)c(N(CCOC)C(=O)CSCc2cccc(C)c2)c(=O)[nH]c1=O,i,-4,-1,-4
COc1ccc(-c2cc(NC(C)=O)c3ncc(-c4ccc(OC)c(OC)c4)n3c2)cc1OC,i,11,nt,8
CN1CCCc2cc3c(C(F)(F)F)cc(=O)oc3nc21,i,-106,-52,-72
Cc1ccc2cccc(NC(=S)NC(=O)c3ccnn3C)c2n1,+,2,3,4
SMILES,Myeloid diff MLP,Rpn11 block,TPT1 inhibitor,HNF4A DNA FP
O=C(N/N=C/c1cccc2ccccc12)c1n[nH]c2c1CCCC2,+,-8,5,1
Cc1cccc(N2CCN(C(=O)Cn3sc4nc(C)cc(C)c4c3=O)CC2C)c1 (configuration not stated),?,4,25*,5
CN1CCN(c2ccccc2NC(=O)COc2ccc(Br)cc2)CC1,i,-1,-1,3
COc1ccc2nc(/C=N/NC(=O)[C@H](C)NC(=O)OC(C)(C)C)ccc2c1,nt,nt,-2,nt
O=C(O)CSCC(=O)Nc1ccccc1SCCS(=O)(=O)c1ccc(Cl)cc1,+,5,nt,2
CC(C)CC(N)c1csc(NC(=O)Nc2ccccc2C(C)(C)C)n1 (configuration not stated),i,6,nt,2
CN(CC(=O)Nc1ccc(Cl)cc1)C(=O)Cn1[nH]c(=O)c2ccccc2c1=O,i,-4,-1,0
COc1cc2c3nnc(-c4ccc(F)cc4)c-3cn(Cc3ccc(C)cc3)c2cc1OC,+,nt,2,4
CC(=O)N(c1ccccc1)c1ccc([N+](=O)[O-])cc1[N+](=O)[O-],+,-13,2,1
